Structures are written as SMILES. Screen size: about 1,800 compounds; fewer than 10 were called active. The list is a sample of the results. Results with a measured potency or affinity are listed apart. Unmarked numbers belong to inactive results. The rule behind the calls is not given here.

The assay can be described thus: antiviral activity against H1N1 influenza, dose response, cell-based, strain KY180 (AID 540254). Particulars: H1N1 KY180 influenza antiviral cell-based screen; series mostly up to 40 µM; inhibition: at the top concentration.
The term inhibition denotes the change of the read-out against control, counted positive when it falls. With `Cc1cccc2sc(NNC(=O)c3ccc(S(=O)(=O)N4CCc5ccccc5C4)cc3)nc12`, the “inhibition” value was -2.51%. Consider `CCOc1ccc(C(=S)NC2CCCCC2)cc1OC`, for which the “inhibition” value was -0.49%. The same measure for `c1ccc2[nH]c(CSc3nc4ccccc4o3)nc2c1`: -1.51%; for `CCCCOC(=O)Nc1ccc(S(=O)(=O)Nc2cc(C)nc(C)n2)cc1`: 2.95%; for `Cc1cc(C(=O)N/N=C/c2c(C)[nH]n(-c3ccccc3)c2=O)n[nH]1`: -1.12%. The same measure for `C=CCOc1cccc(/C=N/NC(=O)CC(=O)NC2CCCCC2)c1`: 0.5%; for `O=C(CSc1n[nH]c(-c2ccccn2)n1)Nc1cccc(Cl)c1`: -5.15%; for `CN(C)CCCNC(=O)c1ccc(-c2cc(O)c3ncccc3c2)cc1`: 0%. Then `Oc1ccc(N=Nc2c(O)ccc3ccccc23)cc1`, with 0%; and `CC1=NN(c2ccc(C)cc2)C(=O)/C1=C\C=C\c1ccccc1`, with -2.51%; and `Cc1ccc(C(=O)N/C(=C\c2cccc([N+](=O)[O-])c2)C(=O)NCc2ccncc2)cc1`, with 3.8%. `CN(C)S(=O)(=O)c1ccc(NC(=O)CSc2ncnc3ccccc23)cc1`: the “inhibition” value was 3.52%. Regarding `Cc1ccc(S(=O)(=O)C2(C(=O)NCc3ccc4c(c3)OCO4)CC2)cc1`, the “inhibition” value is 0%. `O=C(Cn1cnc([N+](=O)[O-])n1)N/N=C/c1ccccc1O`: the “inhibition” value is 2.53%. The same measure for `Clc1cc2cccnc2c2ncccc12`: -1.12%; for `O=C(N/N=C(\Cc1ncc[nH]1)c1ccccc1)c1ccncc1`: -1.51%; for `CCOC(=O)Cc1nnc(NC(=O)C(CC)Sc2nncn2C)s1` (stereo not drawn): 1.97%. Then `Cc1ccc(NC(=O)COc2cccc3ccc(C)nc23)c(Br)c1`, with 0.5%.

With `COc1cccc(N=Nc2ccc3ccccc3c2O)c1`, the “inhibition” value is 2.01%. As for `Cn1c(SCC(=O)NC2CC2)nnc1-c1ccccn1`, the “inhibition” value is 1.12%. As for `COc1cc(O)c(/C=N/NC(=O)c2ccncc2)c(OC)c1[N+](=O)[O-]`, the “inhibition” value is -0.49%. Then `COC(=O)c1c(C)oc2ccc(N(C(=O)c3ccncc3)S(=O)(=O)c3ccc4ccccc4c3)cc12`, with -0.56%. Then `CC(=NNC(=S)N1CC2CCC(CC2)C1)c1nccs1`, with -3.44%; and `CCOc1cccc(/C=N/NC(=O)c2cccnc2)c1O`, with 0%.

With `O=C(N/N=C/c1cc(O)ccc1Br)c1cccnc1`, the “inhibition” value was 0%.

As to `COc1cccc2c(=O)n(CC(=O)Nc3ccc(F)cc3F)ccc12`, the “inhibition” value was 0%. The same measure for `CC(c1ccccc1)n1c(CO)nc2ccccc21` (stereo not drawn): 0%. With `O=C(Nc1nc(-c2ccccn2)cs1)c1ccco1`, the “inhibition” value is 1.51%. Then `O=C1/C(=C/c2ccc(O)c(O)c2)SC(=S)N1Nc1ccccc1`, with -0.56%; and `CN1CCN(c2ccc(N)cc2)CC1`, with -0.5%; and `COC(=O)Cn1c(=O)c2c(nc3n2CC(C)CN3c2ccc(C)c(C)c2)n(C)c1=O` (stereo not drawn), with 0.5%. The same measure for `CCCNC(=O)COC(=O)/C=C/c1ccco1`: -0.5%; for `CC(C)CCNC(=O)CCC(=O)NNc1nc2ccccc2c2nc(-c3ccccc3)nn12`: -0.56%. The same measure for `CCOc1ccc(NS(=O)(=O)c2ccc(NS(=O)(=O)c3ccc(SC)cc3)cc2)cc1`: 0.67%; for `COc1ccc(C(C)=O)cc1COC(=O)[C@H](Cc1ccccc1)NC(=O)c1ccco1`: 2.46%; for `CC(C)CC(C(=O)OCC(=O)Nc1ncc(Cl)cc1Cl)N1C(=O)c2ccccc2C1=O` (stereo not drawn): 0.56%. As for `CCN1/C(=C/c2ccc3cc(C)cc(C)c3[n+]2CC)Sc2cc(C)ccc21`, the “inhibition” value was -2.95%. Then `Cc1ccc(O)c(N=NC2=C(O)CC(C)(C)CC2=O)c1`, with -1.12%; and `Cc1cc2cc(CNC(=O)NC3CCCCC3)ccc2n1C`, with -0.56%. Turning to `COc1ccc(C(=O)N/N=C(\C)c2ccccn2)cc1OC`, the “inhibition” value is -2.91%. `Cc1ccc(NCCCn2cnc(C(=O)Nc3ccc(C)c(C)c3)n2)cc1C`: the “inhibition” value was 3.93%.

In the case of `COC(=O)c1cc(S(=O)(=O)N2CCCCCC2)c[nH]1`, the “inhibition” value was 2.91%.

For `O=C(O)c1ccc(N2C(=O)/C(=C/c3ccc(-c4ccc([N+](=O)[O-])cc4)o3)C=C2c2ccccc2)cc1`, the “inhibition” value is 0.25%.

Consider `O=C(N/N=C/c1cc([N+](=O)[O-])ccc1O)c1cccc(N2CCCC2=O)c1`, for which the “inhibition” value is 0.22%. Consider `O=C(NCc1ccccn1)C(=O)N/N=C/c1ccccc1O`, for which the “inhibition” value was -2.01%. The same measure for `CCCN1C(=O)/C(=C2\SC(N3CCCCC3)=NC2=O)c2ccccc21`: -4.25%; for `CCN(Cc1ccccc1)c1ccc(N=Nc2nn(C)c(C)c2[N+](=O)[O-])cc1`: -1.12%.

Consider `CCOC(=O)N1CCN(c2c(NCCc3ccccc3)c(=O)c2=O)CC1`, for which the “inhibition” value was 9.34%. As to `CCOc1ccc(-n2c(SCC(=O)Nc3ccccc3C)n[nH]c2=O)cc1`, the “inhibition” value is 1.27%.

On to `COc1cc(C=O)ccc1OCC(=O)Nc1ccc2c(c1)OCO2`, for which the “inhibition” value was -0.98%. Then `CC1=NN(c2ccccc2)C(=O)/C1=C/c1c(O)n(-c2ccc(F)cc2)[nH]c1=O`, with 2.01%. Then `Cc1cc(C)cc(N2C(=O)C3NN=C(C(=O)OCc4ccccc4)C3C2=O)c1` (stereo not drawn), with 0.5%; and `O=C1CCC(=O)N1CCC(c1ccc(F)cc1)c1ccco1` (stereo not drawn), with 1.27%. Then `CN(C)c1ccc(N=Cc2ccco2)cc1`, with -2.91%; and `COc1cccc(C(=O)O/N=C(\N)c2ccncc2)c1`, with -0.25%; and `Cc1ccc(NC(=O)N2CCCCCC2)cc1C`, with 0%. For `CCN(CC)CCN1C(=O)c2oc3ccc(F)cc3c(=O)c2C1c1ccncc1` (stereo not drawn), the “inhibition” value is 0%. The same measure for `CN(CC(=O)NCc1ccccn1)S(=O)(=O)c1ccc(Br)cc1`: 0%.

Turning to `CC(=O)Nc1cccc(NC(=O)CSc2nn3c(=O)c(C)nnc3s2)c1`, the “inhibition” value was 0.5%. The same measure for `Cc1ccn(CC(=O)N/N=C/c2cc([N+](=O)[O-])ccc2O)n1`: -1.27%. Then `Cc1cccc(NC(=O)CCN2C(=O)c3ccccc3S2(=O)=O)c1C`, with 2.53%. The same measure for `O=C(CN1C(=O)C2CCCCC2C1=O)Nc1nc(-c2ccccn2)cs1` (stereo not drawn): -4.7%; for `Cc1c(N=Nc2c(O)n(Cc3ccccc3)c(=O)[nH]c2=O)c(=O)n(-c2ccccc2)n1C`: -1.51%. `C=CC(=O)Nc1ccc(N(C)c2ccnc(Nc3ccc(N4CCN(C)CC4)cc3)n2)cc1`: the “inhibition” value is -2.51%. On to `CC(=O)N(Cc1ccc(F)cc1)C1=C(NCCc2ccccc2)C(=O)c2ccccc2C1=O`, for which the “inhibition” value was -5.15%.

For `O=C(O)c1ccc(N=Nc2c(O)ccc3ncccc23)cc1`, the “inhibition” value was 0%. Then `Cc1nc2sccn2c(=O)c1S(=O)(=O)Nc1cccc(Cl)c1C`, with -0.25%; and `CC(=NNC(=S)N1CC2CCC(CC2)C1)c1ccncn1`, with -2.95%; and `Clc1ccc(OCc2nc(-c3ccncc3)no2)c(Br)c1`, with -0.56%.

As for `CN1C(=O)/C(=C/c2cc(N=Nc3ccccc3)ccc2O)SC1=S`, the “inhibition” value was -5.15%.

Regarding `O=C(CSc1ccc(-c2ccccn2)nn1)Nc1ccc(F)c(F)c1`, the “inhibition” value is 0.25%.

On to `COc1ccc(N2CCN(C(=O)CCC(=O)N3CCOc4ccc(Cl)cc43)CC2)cc1`, for which the “inhibition” value is -1.47%. The same measure for `Cc1ccc2ccc3cccnc3c2n1`: -2.01%; for `Cc1noc(/C=C/N(C)C)c1S(=O)(=O)N1CCCC(C(=O)NC2CCCCC2)C1` (stereo not drawn): 2.53%; for `COc1ccc(N=Nc2cc(OC)c(N)cc2OC)cc1`: -1.51%. The same measure for `O=C(NC(=S)NNC(=O)c1ccccc1O)c1ccco1`: 1.27%. Then `CC1COCC(C)N1C1=C(Cl)C(=O)c2ccccc2C1=O` (stereo not drawn), with -2.95%. Take `COc1ccccc1N1CCN(C2CCCN(C(=O)c3cccc(-c4ccco4)c3)C2)CC1` (stereo not drawn): the “inhibition” value was -2.46%. Then `Clc1ccc(-c2ccc(-c3nn4c(-c5ccco5)nnc4s3)o2)cc1`, with -2.46%. Then `CCCCCn1cnc2c(sc3nc4c(cc32)CSC(C)(C)C4)c1=O`, with 0%.

As for `CCN(CC)C(=O)C1CCCc2c1[nH]c1ccc(Cl)cc21` (stereo not drawn), the “inhibition” value is -1.51%.

Regarding `CC(NC(=O)C(=O)NN=C1CCCCCCC1)c1ccccc1` (stereo not drawn), the “inhibition” value is -0.5%. Then `COc1ccc(NC(=O)CSc2n[nH]c(-c3ccccn3)n2)cc1`, with -3.8%; and `O=C(N/N=C/c1c(O)n(C2CC2)c(=S)[nH]c1=O)c1ccccc1O`, with 0.56%; and `Cc1ccc(NC(=O)CSc2nnc(C)c(=O)n2N)c(C)c1`, with 1.57%. As to `Cc1ccc(CN2CCC(n3nccc3NC(=O)CCCc3ccccc3)CC2)o1`, the “inhibition” value was 0%. As for `O=C1CCCN1CC(=O)N1CCCC(N2CCN(c3cccc(Cl)c3)CC2)C1` (stereo not drawn), the “inhibition” value was 0.67%. Take `CCNC(=O)CC1C(=O)N(c2ccc(F)cc2)C(=O)N1Cc1ccc(OC)cc1` (stereo not drawn): the “inhibition” value was 1.27%.

On to `O=C1C=C(c2c(O)ccc3ccccc23)c2ccccc2C1=O`, for which the “inhibition” value is -2.46%. Take `CCOC(=O)C1=C(C)n2c(s/c(=C/c3cccc([N+](=O)[O-])c3)c2=O)=NC1c1ccc(O)c(OC)c1` (stereo not drawn): the “inhibition” value is -1.27%. Then `CCC(C(=O)N/N=C(\C)c1cccnc1)c1ccccc1` (stereo not drawn), with 0.98%; and `CN(CCCC(=O)O)c1ccc(N=Nc2ccc([N+](=O)[O-])cc2)cc1`, with 0%; and `COc1cccc(C(=O)NN2c3ccccc3CCc3ccccc32)c1`, with 0%. On to `N#C/C(=C/c1cn(-c2ccccc2)nc1-c1cccc(OCc2ccc(F)cc2)c1)C(=O)NCCCn1ccnc1`, for which the “inhibition” value is -5.59%. The same measure for `CC1NC(=O)NC1CCCCCC(=O)Nc1ccc(F)c(Cl)c1` (stereo not drawn): 0%; for `CCOC(=O)C(C(C)=O)c1c(Br)c(O)c(O)c2c(C(=O)c3ccc(C)cc3)coc12` (stereo not drawn): -2.53%.

Turning to `Cc1ccc(-n2c(SCC(=O)NCc3ccco3)nc3c([nH]c4ccccc43)c2=O)cc1`, the “inhibition” value is -0.49%. The same measure for `CC(C)CC1Nc2ncnc(N3CCN(c4ccccc4)CC3)c2N(Cc2ccccc2)C1=O` (stereo not drawn): -0.56%.

For `C[C@@H](C(=O)Nc1nc(-c2ccccn2)cs1)N1C(=O)C2CCCCC2C1=O` (stereo partly drawn), the “inhibition” value is 0.5%. For `COc1ccc(C2(c3ccc(OC)cc3)NC(=O)N(CC(=O)Nc3ccc(OC(F)F)cc3)C2=O)cc1`, the “inhibition” value is -2.95%.

For the compound `Cn1nc(CC(=O)NC2CCCCCC2)c2ccccc2c1=O`, the “inhibition” value is 1.25%. In the case of `O=C(CCS(=O)(=O)c1ccc(F)cc1)Nc1nc(-c2ccccn2)cs1`, the “inhibition” value is -4.7%.

For the compound `COc1ccc(C2C(C#N)=C(N)Nc3onc(C(C)(C)C)c32)c(OC)c1` (stereo not drawn), the “inhibition” value was 0.25%. The same measure for `Oc1cccc(/C=N/NC(=S)Nc2cccnc2)c1O`: 0.22%; for `CCOC(=O)c1c(C)[nH]c(C(=O)N/N=C/c2cc([N+](=O)[O-])ccc2O)c1C`: -1.27%; for `Cc1[nH]c2ccccc2c1C(c1ccccn1)c1c(C)[nH]c2ccccc12`: 0.5%. For `Cc1[nH]c2ccccc2c1SCC(=O)N1CCOCC1`, the “inhibition” value is 1.25%. For the compound `Cc1ccc(S(=O)(=O)NCc2ccc3c(c2)cc(C)n3C)cc1`, the “inhibition” value is -2.91%.
